According to ChEMBL document CHEMBL1961873, “Compounds: GSK PKIS; Assays: Nanosyn kinase panel” (2012):

Assays:
[1] = molecular target: Protein kinase C gamma type (Homo sapiens) (UniProt P05129); conditions: at 1 µM;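 also: each value is an averaged percent inhibition of the enzyme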
[2] = molecular target: T1, Protein kinase C iota type (Homo sapiens) (UniProt P41743); conditions: at 0.1 µM
T1 sequence (whole entry): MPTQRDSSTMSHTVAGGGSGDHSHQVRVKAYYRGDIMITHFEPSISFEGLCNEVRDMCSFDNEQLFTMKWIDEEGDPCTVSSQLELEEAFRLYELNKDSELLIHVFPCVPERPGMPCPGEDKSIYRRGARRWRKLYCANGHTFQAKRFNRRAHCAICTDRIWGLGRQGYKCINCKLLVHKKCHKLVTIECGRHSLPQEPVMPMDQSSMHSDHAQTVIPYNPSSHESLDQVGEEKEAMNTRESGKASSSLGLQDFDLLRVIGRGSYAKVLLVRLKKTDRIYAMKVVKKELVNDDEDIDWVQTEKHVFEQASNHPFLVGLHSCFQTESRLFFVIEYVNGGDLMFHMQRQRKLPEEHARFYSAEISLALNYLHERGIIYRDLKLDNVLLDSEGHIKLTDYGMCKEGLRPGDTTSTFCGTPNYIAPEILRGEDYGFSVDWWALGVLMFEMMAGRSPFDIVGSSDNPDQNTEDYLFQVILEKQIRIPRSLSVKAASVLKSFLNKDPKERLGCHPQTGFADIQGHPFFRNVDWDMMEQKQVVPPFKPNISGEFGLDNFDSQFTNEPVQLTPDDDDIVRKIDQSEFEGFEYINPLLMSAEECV

[3] = molecular target: T1, Protein kinase C iota type (Homo sapiens); conditions: at 1 µM
[4] = molecular target: Protein kinase C theta type (Homo sapiens) (UniProt Q04759); conditions: at 0.1 µM
Chain of Protein kinase C theta type (Homo sapiens) (Q04759 whole entry, looked up): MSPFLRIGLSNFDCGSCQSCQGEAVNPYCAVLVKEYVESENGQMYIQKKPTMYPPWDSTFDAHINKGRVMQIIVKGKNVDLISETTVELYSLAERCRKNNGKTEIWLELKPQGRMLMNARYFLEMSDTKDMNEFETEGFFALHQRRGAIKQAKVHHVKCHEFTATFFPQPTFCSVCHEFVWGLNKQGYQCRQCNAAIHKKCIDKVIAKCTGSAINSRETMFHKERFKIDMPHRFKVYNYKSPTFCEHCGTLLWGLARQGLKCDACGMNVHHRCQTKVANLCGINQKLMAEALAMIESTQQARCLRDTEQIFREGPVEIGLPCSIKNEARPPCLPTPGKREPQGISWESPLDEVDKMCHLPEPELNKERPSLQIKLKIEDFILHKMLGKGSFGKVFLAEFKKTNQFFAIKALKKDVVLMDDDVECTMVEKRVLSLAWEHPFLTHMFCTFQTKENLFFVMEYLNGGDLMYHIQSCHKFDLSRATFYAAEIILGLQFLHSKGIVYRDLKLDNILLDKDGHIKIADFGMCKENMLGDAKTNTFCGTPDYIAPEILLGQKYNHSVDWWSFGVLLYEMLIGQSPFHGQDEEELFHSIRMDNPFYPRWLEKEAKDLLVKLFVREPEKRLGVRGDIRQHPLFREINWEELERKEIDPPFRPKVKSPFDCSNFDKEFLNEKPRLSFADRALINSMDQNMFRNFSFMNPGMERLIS

[5] = molecular target: Protein kinase C theta type (Homo sapiens) (UniProt Q04759); conditions: at 1 µM
[6] = molecular target: Protein kinase C beta type (Homo sapiens) (UniProt P05771); conditions: at 0.1 µM
Chain of Protein kinase C beta type (Homo sapiens) (P05771 2-671 limits assumed): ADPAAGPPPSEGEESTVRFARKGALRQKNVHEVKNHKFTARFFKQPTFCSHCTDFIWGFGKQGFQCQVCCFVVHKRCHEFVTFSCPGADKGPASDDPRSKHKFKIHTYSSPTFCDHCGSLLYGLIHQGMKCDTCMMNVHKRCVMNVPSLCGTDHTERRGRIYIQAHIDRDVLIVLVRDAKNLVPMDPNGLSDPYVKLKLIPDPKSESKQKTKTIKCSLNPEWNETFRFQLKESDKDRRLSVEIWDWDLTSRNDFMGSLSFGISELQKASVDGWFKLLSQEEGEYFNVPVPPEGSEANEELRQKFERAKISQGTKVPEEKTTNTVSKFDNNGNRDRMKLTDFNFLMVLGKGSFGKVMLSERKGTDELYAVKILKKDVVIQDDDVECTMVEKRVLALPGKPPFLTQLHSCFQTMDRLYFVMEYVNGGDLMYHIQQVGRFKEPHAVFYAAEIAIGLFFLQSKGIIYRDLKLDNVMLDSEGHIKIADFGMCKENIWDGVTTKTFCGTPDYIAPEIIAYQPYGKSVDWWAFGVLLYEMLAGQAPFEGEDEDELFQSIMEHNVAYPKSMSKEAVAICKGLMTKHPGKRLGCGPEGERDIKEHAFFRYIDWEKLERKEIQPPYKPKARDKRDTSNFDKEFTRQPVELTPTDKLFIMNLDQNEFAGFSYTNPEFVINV

[7] = molecular target: Protein kinase C beta type (Homo sapiens) (UniProt P05771); conditions: at 1 µM
[8] = molecular target: T2, Serine/threonine-protein kinase D1 (Homo sapiens) (UniProt Q15139); conditions: at 0.1 µM
T2 sequence (whole entry): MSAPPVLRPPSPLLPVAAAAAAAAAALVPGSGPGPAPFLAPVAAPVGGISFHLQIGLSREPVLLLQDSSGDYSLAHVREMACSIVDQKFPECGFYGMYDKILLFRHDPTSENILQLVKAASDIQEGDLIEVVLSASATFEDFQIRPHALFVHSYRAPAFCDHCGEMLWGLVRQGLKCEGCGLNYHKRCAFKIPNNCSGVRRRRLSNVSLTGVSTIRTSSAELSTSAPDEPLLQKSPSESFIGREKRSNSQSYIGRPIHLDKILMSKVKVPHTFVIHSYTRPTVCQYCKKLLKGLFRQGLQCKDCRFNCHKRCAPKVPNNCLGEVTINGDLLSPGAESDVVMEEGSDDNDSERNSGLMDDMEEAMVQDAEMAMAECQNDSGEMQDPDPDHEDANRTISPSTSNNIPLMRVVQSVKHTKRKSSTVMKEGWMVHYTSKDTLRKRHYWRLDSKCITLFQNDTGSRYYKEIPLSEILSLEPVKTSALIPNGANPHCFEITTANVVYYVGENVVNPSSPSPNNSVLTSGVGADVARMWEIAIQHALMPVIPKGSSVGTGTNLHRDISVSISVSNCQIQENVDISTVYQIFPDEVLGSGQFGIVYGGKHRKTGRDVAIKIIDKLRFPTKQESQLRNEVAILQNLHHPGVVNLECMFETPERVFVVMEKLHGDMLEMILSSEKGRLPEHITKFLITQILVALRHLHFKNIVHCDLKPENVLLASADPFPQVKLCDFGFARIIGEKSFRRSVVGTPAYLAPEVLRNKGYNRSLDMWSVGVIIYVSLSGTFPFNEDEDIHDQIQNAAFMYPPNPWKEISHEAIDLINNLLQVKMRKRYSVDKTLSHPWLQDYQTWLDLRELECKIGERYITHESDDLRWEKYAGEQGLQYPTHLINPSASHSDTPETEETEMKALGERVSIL

[9] = molecular target: T2, Serine/threonine-protein kinase D1 (Homo sapiens); conditions: at 1 µM
[10] = molecular target: T3, Serine/threonine-protein kinase D2 (Homo sapiens) (UniProt Q9BZL6); conditions: at 0.1 µM;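 also: reported percent inhibition values are means, part of the GSK PKIS kinase panel screen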
T3 sequence (whole entry): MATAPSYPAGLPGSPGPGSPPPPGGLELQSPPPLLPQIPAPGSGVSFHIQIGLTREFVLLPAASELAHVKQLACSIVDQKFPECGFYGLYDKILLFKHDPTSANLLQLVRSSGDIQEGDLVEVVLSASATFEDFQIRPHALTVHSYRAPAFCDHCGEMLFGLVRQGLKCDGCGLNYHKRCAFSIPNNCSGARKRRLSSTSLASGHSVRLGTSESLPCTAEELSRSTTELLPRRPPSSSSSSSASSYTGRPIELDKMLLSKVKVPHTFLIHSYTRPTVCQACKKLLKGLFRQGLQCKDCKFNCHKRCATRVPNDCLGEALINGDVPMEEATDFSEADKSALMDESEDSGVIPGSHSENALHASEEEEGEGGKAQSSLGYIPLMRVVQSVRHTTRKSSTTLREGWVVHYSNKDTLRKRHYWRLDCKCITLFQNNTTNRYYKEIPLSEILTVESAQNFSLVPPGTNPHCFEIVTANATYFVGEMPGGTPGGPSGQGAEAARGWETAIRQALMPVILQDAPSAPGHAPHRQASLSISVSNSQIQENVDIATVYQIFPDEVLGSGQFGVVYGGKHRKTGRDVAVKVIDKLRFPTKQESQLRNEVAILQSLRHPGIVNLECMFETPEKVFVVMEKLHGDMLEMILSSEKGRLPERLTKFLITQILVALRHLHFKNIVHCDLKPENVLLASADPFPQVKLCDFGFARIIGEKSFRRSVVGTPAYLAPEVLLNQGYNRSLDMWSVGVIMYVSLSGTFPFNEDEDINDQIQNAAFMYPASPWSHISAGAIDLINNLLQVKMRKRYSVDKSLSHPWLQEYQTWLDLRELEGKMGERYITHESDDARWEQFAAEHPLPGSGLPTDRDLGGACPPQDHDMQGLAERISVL

| Compound | inhibition [1] | inhibition [2] | inhibition [3] | inhibition [4] | inhibition [5] | inhibition [6] | inhibition [7] | inhibition [8] | inhibition [9] | inhibition [10] |
| --- | --- | --- | --- | --- | --- | --- | --- | --- | --- | --- |
| CCn1c(-c2nonc2N)nc2cncc(C(=O)N3CC[C@H](N)C3)c21 | 41.1% | 8.94% | 40% | 5.26% | 23.8% | 11.4% | 45.6% | 4.56% | 9.27% | 6.65% |
| Cc1nnc(-c2ccc(C)c(-c3ccc(C(=O)Nc4cccc(C#N)c4)cc3)c2)o1 | 5.13% | -0.73% | -1.05% | 1% | 1.47% | 1.09% | 1.38% | 4.29% | 4.48% | 2.17% |
| Cn1cc(C=C2C(=O)Nc3cccnc32)c2ccccc21 | -0.93% | 0.27% | 1.58% | -0.39% | 0.22% | 0.8% | 0.8% | 2.63% | 10.6% | 3.33% |
| Cc1ccc(C(=O)NC2CCCCC2)cc1-c1ccc(C(=O)NCC2CC2)cc1 | 3.86% | 0.11% | 2.97% | 1.39% | 0.58% | 1.11% | 3.12% | 1.97% | 2.69% | 1.98% |
| COc1cc2c(cc1Nc1nc(N3CCc4ccccc43)c3cc[nH]c3n1)N(C(=O)CN(C)C)CC2 | 5.19% | 1.44% | 3.35% | 1.03% | -0.74% | 1.14% | 1.29% | 1.69% | 3.76% | 1.71% |
| Cc1cccc(-c2n[nH]cc2-c2ccc3ncccc3n2)n1 | 0.55% | 0.4% | -1.7% | 0.33% | -0.49% | 0.52% | 0.49% | 2.77% | 32.8% | 5.63% |
| Nc1nc(-c2ccccn2)c(-c2ccc3ncccc3n2)s1 | 4.9% | 2.73% | 1.17% | 2.24% | 3.34% | -0.19% | 0.88% | 2.38% | 4.64% | 2.92% |
| COC(=O)Nc1nc2cc(Oc3cccc(NC(=O)Nc4cc(C(F)(F)F)ccc4F)c3)ccc2[nH]1 | 2.09% | -0.71% | -0.55% | -0.27% | -0.91% | 3.01% | 1.79% | 0.22% | 1.03% | 0.66% |
| CS(=O)(=O)Nc1ccc(N/C=C2\C(=O)Nc3ccccc32)cc1 | 0.03% | -1.38% | -0.98% | -1.09% | -0.74% | -1.02% | -0.85% | -2.24% | 3.18% | -0.04% |
| CC1=C(C(=O)Nc2ccc3[nH]ncc3c2)C(c2ccc(Cl)c(Cl)c2)CC(=O)N1 (stereo not given) | -2.08% | 0.23% | -0.03% | 0.6% | 5.07% | 0.17% | 0.61% | 0.89% | 4.46% | 1.41% |
| CN1CCC(C(=O)Nc2n[nH]c3nnc(-c4ccccc4)cc23)CC1 | 5.3% | 2.28% | 0.85% | 2.64% | 3.84% | 1.32% | 1.6% | 5.4% | 6.32% | 4.78% |
| O=C1NC(=O)C(c2ccc(Cl)cc2)=C1Nc1ccc(Cl)c(C(=O)O)c1 | 1.73% | 0.12% | 3.71% | -0.99% | -0.44% | -0.73% | 3.47% | -1.33% | 0.04% | -1.08% |
| NC(=O)c1ccc(-c2nc(-c3ccccn3)c(-c3ccc4c(c3)OCO4)[nH]2)cc1 | 3.47% | 0.81% | -0.05% | 0.77% | 1.31% | 1.96% | 5.1% | 2.47% | 5.43% | 2.87% |
| CNC(=O)c1cncc(/C=C/c2c(Cl)cccc2Cl)c1 | 1.44% | 0.96% | 0.96% | 1.94% | 1.94% | 0.86% | 1.27% | 2.34% | 5% | 1.54% |
| Fc1cccc(COc2ccc(Nc3ncnc4cc(-c5ccc[nH]5)sc34)cc2Cl)c1 | 2.69% | 1.76% | 1.59% | 0.25% | 2.17% | 0.99% | 2.94% | -0.95% | -1.14% | -0.92% |
| COc1ccc(COc2ccc(Cc3cnc(N)nc3N)cc2OC)cc1 | 0.23% | 0.94% | 2.56% | 0.95% | -0.58% | 2% | 1.96% | 0.61% | 2.03% | -0.07% |
| CCn1c(-c2nonc2N)nc2cncc(C(=O)N3CCNCC3)c21 | 0.03% | 1.74% | 0.89% | 3.06% | 3.7% | 1.85% | 3.67% | 5.23% | 6.72% | 5.57% |
